Measurements published in PubChem BioAssay (Tox21).
Where “and” joins values, the source holds several entries; their conditions need not be identical. Identical values can stand only once. Inconclusive results are not listed. Where a structure was tested more than once in an assay, its records may differ in their call. Calls of active or inactive are those of the source. Unless noted, the call rests on the fitted dose curve; in most records, active means well fitted curve in the direction sought with a large enough effect in the repeat runs; inconclusive means weak or mixed curves; inactive means no such curve, though single readings can be large; an effect the other way counts as inactive or inconclusive.

What was measured:
[1] = qHTS assay to identify small molecule antagonists of the glucocorticoid receptor (GR) signaling pathway - cell viability counter screen (AID 720693); further: nearly all actives have a fitted effect of over 55% in size
[2] = qHTS assay for identifying genotoxic compounds that show differential cytotoxicity against isogenic chicken DT40 cell lines with known DNA damage response pathways - wild type cell line (AID 743012); further: nearly all actives have a fitted effect of over 60% in size
Summary of the method: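 Quantitative HTS on parental DT40 cells: 40 h compound treatment at 37 C/5% CO2, with viability then determined by CellTiter-Glo luminescence. Values serve as the DNA repair-proficient reference for differential cytotoxicity.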

[3] = qHTS assay for identifying genotoxic compounds that show differential cytotoxicity against isogenic chicken DT40 cell lines with known DNA damage response pathways - Rev3 mutant cell line (AID 743014); further: nearly all actives have a fitted effect of over 55% in size; further: potency means the concentration at half of the fitted maximal effect
[4] = qHTS assay for identifying genotoxic compounds that show differential cytotoxicity against isogenic chicken DT40 cell lines with known DNA damage response pathways - Rad54/Ku70 mutant cell line (AID 743015); further: nearly all actives have a fitted effect of over 60% in size; further: potency means the concentration at half of the fitted maximal effect
[5] = qHTS assay to identify small molecule antagonists of the androgen receptor (AR) signaling pathway - cell viability counter screen (AID 743033; further: nearly all actives have a fitted effect of over 45% in size)
[6] = molecular target: Androgen receptor (Homo sapiens) (UniProt P10275); experiment: qHTS assay to identify small molecule agonists of the androgen receptor (AR) signaling pathway (AID 743036; active means well fitted activation curve with a large enough effect in the signal ratio in the repeat runs, with a control signal flat, not every such curve was filed as active; the % refers to the signal ratio)
Chain of Androgen receptor (Homo sapiens) (P10275 whole entry, looked up): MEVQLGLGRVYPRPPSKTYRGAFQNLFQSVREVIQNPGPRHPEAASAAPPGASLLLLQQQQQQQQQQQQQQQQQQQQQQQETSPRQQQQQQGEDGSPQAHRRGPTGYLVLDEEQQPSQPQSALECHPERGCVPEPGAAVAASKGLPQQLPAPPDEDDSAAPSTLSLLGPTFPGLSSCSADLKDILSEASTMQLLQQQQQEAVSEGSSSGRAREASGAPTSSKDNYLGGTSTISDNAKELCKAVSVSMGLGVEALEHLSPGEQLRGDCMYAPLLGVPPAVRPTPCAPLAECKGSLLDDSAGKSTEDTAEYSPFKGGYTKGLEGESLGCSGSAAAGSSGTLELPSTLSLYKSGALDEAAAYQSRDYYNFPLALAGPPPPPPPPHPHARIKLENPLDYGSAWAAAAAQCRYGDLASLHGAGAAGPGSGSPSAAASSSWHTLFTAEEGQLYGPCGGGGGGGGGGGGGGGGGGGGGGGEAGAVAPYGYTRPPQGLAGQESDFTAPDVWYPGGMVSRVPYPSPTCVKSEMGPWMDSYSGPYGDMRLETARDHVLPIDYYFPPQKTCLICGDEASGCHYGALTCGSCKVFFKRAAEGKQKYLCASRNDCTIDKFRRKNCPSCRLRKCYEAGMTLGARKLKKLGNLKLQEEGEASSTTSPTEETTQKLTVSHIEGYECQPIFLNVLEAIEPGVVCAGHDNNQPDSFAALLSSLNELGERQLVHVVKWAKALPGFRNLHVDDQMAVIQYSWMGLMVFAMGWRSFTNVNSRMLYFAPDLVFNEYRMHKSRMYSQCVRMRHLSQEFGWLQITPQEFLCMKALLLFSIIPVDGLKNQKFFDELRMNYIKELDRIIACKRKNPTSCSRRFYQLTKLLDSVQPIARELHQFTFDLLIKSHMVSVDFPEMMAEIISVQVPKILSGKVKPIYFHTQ
Summary of the method: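 Activation was read as beta-lactamase FRET signal from LiveBLAzer B/G substrate, added for 2 h at room temperature. Before that, GeneBLAzer AR-UAS-bla GripTite (HEK293) cells had 16 h compound exposure at 37C.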

[7] = molecular target: Androgen receptor (Homo sapiens) (UniProt P10275); experiment: qHTS assay to identify small molecule agonists of the androgen receptor (AR) signaling pathway using the MDA cell line (AID 743040; further: nearly all actives have a fitted effect of over 20% in size)
Summary of the method: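 MDA-kb2 breast carcinoma cells carrying MMTV-luciferase (responsive to AR and GR), plated 5 h then treated 16 h with compounds at 37C, 0% CO2. Read-out was ONE-Glo luminescence after 30 min at room temperature.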

[8] = qHTS assay to identify small molecule antagonists of the androgen receptor (AR) signaling pathway using the MDA cell line - cell viability counter screen (AID 743041; further: nearly all actives have a fitted effect of over 45% in size)
Summary of the method: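 MDA-kb2 AR-luc cells (MMTV-luciferase, AR/GR responsive) treated with compounds plus R1881 agonist for 16 h at 37C. CellTiter-Fluor added at 15.5 h; fluorescence read after 30 min in the same wells.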

[9] = molecular target: Androgen receptor (Homo sapiens) (UniProt P10275); experiment: qHTS assay to identify small molecule antagonists of the androgen receptor (AR) signaling pathway using the MDA cell line (AID 743042; further: nearly all actives have a fitted effect of over 55% in size)
Summary of the method: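 MDA-kb2 breast carcinoma cells carrying MMTV-luciferase (AR/GR responsive) were co-treated with compounds and the agonist R1881 for 16 h at 37C. Inhibition read as ONE-Glo luminescence; CellTiter-Fluor fluorescence measured in parallel for cytotoxicity.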

[10] = molecular target: Androgen receptor (Homo sapiens) (UniProt P10275); experiment: qHTS assay to identify small molecule antagonists of the androgen receptor (AR) signaling pathway (AID 743035; active means well fitted inhibition curve with a large enough effect in the signal ratio in the repeat runs, not every such curve was filed as active; the % refers to the signal ratio)
Summary of the method: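 Cell line: GeneBLAzer AR-UAS-bla GripTite (HEK293). Stimulus: R1881 added after compound. Exposure: 16 h, 37C, 5% CO2. Readout: LiveBLAzer B/G FRET fluorescence after 2 h at room temperature.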

Measured: Potency

COc1ccc(CCC(C)=O)cc1
inactive: [1] | [2] | [3] | [4] | [5]

OCc1cccc(Oc2ccccc2)c1
not listed: [10]
inactive: all other assays above

N#Cc1ccccc1
inactive: [1] | [2] | [3] | [4] | [5] | [8]

CN/C(=C\[N+](=O)[O-])NCCSCc1csc(CN(C)C)n1
inactive: all assays above

CCCCC(C=O)CC (centres undefined)
inactive: [1] | [2] | [3] | [4] | [5] | [8]

O=C(O)Cn1c(=O)n(Cc2ccc(Br)cc2F)c(=O)c2ccc(Cl)cc21
not listed: [6] | [10]
inactive: all other assays above

O=C(O)c1cc2ccccc2cc1O
not listed: [6] | [10]
inactive: all other assays above

CCOCCOCCOCCO
inactive: [1] | [2] | [3] | [4] | [5] | [8]

C=C(C)C(=O)OCC(C)C
inactive: [1] | [2] | [3] | [4] | [5] | [8]

Cc1ccc([N+](=O)[O-])cc1S(=O)(=O)O
inactive: all assays above

CCCCCCCCCCO
inactive: [1] | [2] | [3] | [4] | [5] | [8]

CC(=O)Oc1ccc(C)cc1
inactive: all assays above

O=C(O)c1ccc(C(=O)O)c(C(=O)O)c1
inactive: all assays above

CC(=O)OCc1ccccc1
inactive: all assays above

CCO[Si](CCCN)(OCC)OCC
inactive: [1] | [2] | [3] | [4] | [5] | [8]

COc1cc(OC)c(C(=O)CCCN2CCCC2)c(OC)c1
inactive and 21.7 µM (active): [3]
inactive: all other assays above

CC(C)(C#N)c1cc(Cn2cncn2)cc(C(C)(C)C#N)c1
inactive: [1] | [2] | [3] | [4] | [5] | [8]

CCCCCCCCCCN
inactive: [1] | [2] | [3] | [4] | [5] | [8]

C=CC[N+](C)(C)CC=C
inactive: [1] | [2] | [3] | [4] | [5] | [8]

COc1ccccc1OCC(O)CO (centres undefined)
inactive: all assays above

COc1ccc(N)c(C)c1
inactive: [1] | [2] | [3] | [4] | [5] | [8]

CC(CCl)OP(=O)(OC(C)CCl)OC(C)CCl (centres undefined)
inactive: [1] | [2] | [3] | [4] | [5] | [8]

CC(=O)CC(C)(C)O
inactive: all assays above

O=C(O)c1ccccc1C(=O)O
inactive: [1] | [2] | [3] | [4] | [5] | [8]

CCCCCC(=O)O
inactive: all assays above

COc1ccc(C)cc1N
inactive: all assays above

CC(=O)CCC=C(C)C
inactive: [1] | [2] | [3] | [4] | [5] | [8]

CN(C)CCOC(=O)COc1ccc(Cl)cc1
inactive: [1] | [2] | [3] | [4] | [5] | [8]

COC(=O)c1cccnc1
inactive: all assays above

CSc1ccc(Cl)cc1
inactive: all assays above

OCc1ccccc1
inactive: all assays above

CC(C)CC(=O)CC(C)CC(C)C (centres undefined)
inactive: all assays above

CNC(=S)N(C)C
inactive: [1] | [2] | [3] | [4] | [5] | [8]

CCOC(=O)c1ccc(N)cc1
inactive: [1] | [2] | [3] | [5] | [8]
7.17 µM (active) and inactive: [4]

CC(CCO)CC(C)(C)C (centres undefined)
inactive: all assays above

CC(C)(Oc1ccc(CCNC(=O)c2ccc(Cl)cc2)cc1)C(=O)O
inactive: [1] | [2] | [3] | [4] | [5] | [8]

CCNc1ccccc1
inactive: all assays above

COC(=O)CCCC(=O)OC
inactive: [1] | [2] | [3] | [4] | [5] | [8]

CC(=O)OCCOC(C)=O
inactive: [1] | [2] | [3] | [4] | [5] | [8]

O=C1C(c2[nH]c3ccccc3c2O)=Nc2ccccc21
inactive: [1] | [2] | [3] | [4] | [5] | [8]

NCCNCCN
inactive and 68.6 µM (active): [3]
inactive: [1] | [2] | [4] | [5] | [8]

C=C(C)[C@H]1CC=C(C)C(=O)C1
inactive: [1] | [2] | [3] | [4] | [5] | [8]

c1ccc2c(c1)Cc1ccccc1-2
inactive: [1] | [2] | [5] | [8]
inactive and 61.1 µM (active): [3] | [4]

CCNc1cccc(C)c1
inactive: [1] | [2] | [3] | [4] | [5] | [8]

NCCN1CCNCC1
inactive: [1] | [2] | [3] | [4] | [5] | [8]

CCCCCCCC=O
inactive: [1] | [2] | [3] | [4] | [5] | [8]

CC(O)CC(C)(C)O (centres undefined)
inactive: [1] | [2] | [3] | [4] | [5] | [8]

CCO[Si](CCC#N)(OCC)OCC
inactive: [1] | [2] | [3] | [4] | [5] | [8]

CN1C(=O)CC[C@H]1c1cccnc1
inactive: [1] | [2] | [3] | [4] | [5] | [8]
